# Pf Dd2 inh: blocks growth of Plasmodium falciparum Dd2 parasites; 94,000 tested, 2.3% active; P. falciparum Dd2 growth, SYBR Green, 72 h; hits give low values; activity change, % at 10 µM; in the data active = activity change below about -80%; inconclusive = no clear call, values can overlap the other calls
# Tcruzi prolif: inhibitors of T. cruzi proliferation. T. cruzi beta-gal in NIH3T3, GalScreen luminescence, 90 h. inhibition, % at 8.34 µM. 77,000 tested, 5.9% active. AID 624255;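 active = mean inhibition above about 93%, with at least 55% of replicates each passing it, limit read from the data, passing the limit was not always enough; inconclusive = only one of those two conditions holds; inactive = neither condition holds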
# C diff growth: blocks growth of Clostridium difficile; Clostridium difficile clinical isolate growth, OD600, 24 h; hits give low values; growth activity, negative = inhibition, % at 16 µg/mL (by protocol); 86,000 tested, 0.25% active; AID 1259249;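 active = mean growth activity at or below -80% and every replicate also at or below -80%; inconclusive = mean at or below -80% but some replicate above -80%; inactive = mean growth activity above -80%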;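 also: 0% = DMSO wells and -100% = levofloxacin 16 µg/mL wells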
# Active calls of the source: *; ? = inconclusive; · = no result shown; ! = not active in a repeat. This is a sample that favours compounds with a hit; in the whole collection about 6.7% have one here.
SMILES,Pf Dd2 inh,Tcruzi prolif,C diff growth
C[C@H](NC(=O)C[C@@H]1C[C@@H]2c3cc(NC(=O)CC4CC4)ccc3O[C@@H]2[C@H](CO)O1)c1ccccc1,-17,26,-36
C[C@@H]1CN([C@@H](C)CO)C(=O)c2cccc(NC(=O)Nc3ccc4c(c3)OCO4)c2O[C@@H]1CN(C)Cc1ccc(-c2ccccc2)cc1,-47,35,-96*
CC(=O)N(C)C[C@H]1Oc2cc(C#Cc3ccccn3)ccc2S(=O)(=O)N([C@H](C)CO)C[C@@H]1C,24,-5,-2
O=C(C[C@@H]1CC[C@H](NC(=O)C2CCC2)[C@@H](CO)O1)NCCCN1CCOCC1,1,·,-1
CCCN1[C@H](C(=O)NC2CCC2)[C@@H](CO)[C@@H]2Cn3c(ccc(-c4cccnc4)c3=O)[C@@H]21,·,77,-7
C[C@@H]1CN([C@@H](C)CO)C(=O)c2cc(NS(=O)(=O)c3ccc(Cl)cc3)ccc2O[C@@H](C)CCCCO[C@@H]1CN(C)S(=O)(=O)c1cccs1,-46,95,9
Cc1ccc(S(=O)(=O)N(C)C[C@@H]2Oc3ccc(NC(=O)CCCCCC(=O)Nc4ccccc4N)cc3CC(=O)N([C@H](C)CO)C[C@@H]2C)cc1,-87*,49,-2
C[C@@H]1CN([C@@H](C)CO)C(=O)Cc2cc(NC(=O)Nc3ccc4c(c3)OCO4)ccc2O[C@H]1CN(C)Cc1ccc(Oc2ccccc2)cc1,-81*,94,11
Cc1cccc(S(=O)(=O)N2CCCCN3[C@H](CO)[C@H](c4ccc(-c5cccnc5)cc4)[C@H]3C2)c1,-31,1,-6
C[C@@H]1CN([C@H](C)CO)C(=O)c2cccc(NC(=O)Nc3ccc(C(F)(F)F)cc3)c2O[C@H]1CN(C)S(=O)(=O)c1ccccc1,-16,65,·
OC[C@@H]1Nc2ccc(C#Cc3cccc(F)c3)cc2[C@H]2NCC[C@@H]12,-88*,·,-13
CC(C)NC(=O)Nc1ccc2c(c1)C(=O)N([C@@H](C)CO)C[C@H](C)[C@H](CN(C)Cc1ccc3c(c1)OCO3)OCCCC[C@@H](C)O2,-33,28,5
C[C@@H]1CN([C@@H](C)CO)C(=O)Cc2cc(NC(=O)Nc3ccccc3)ccc2O[C@H]1CN(C)Cc1ccc2c(c1)OCO2,-88*,3,3
C[C@H](CO)N1C[C@H](C)[C@@H](CN(C)C(=O)Nc2ccc(F)cc2)Oc2ccc(NC(=O)C3CC3)cc2CC1=O,13,-13,-4
C[C@H]1CN([C@@H](C)CO)C(=O)c2c(c3ccccc3n2C)-c2ccccc2CO[C@@H]1CN(C)Cc1ccc(Oc2ccccc2)cc1,-87*,·,32
C/C=C/c1ccc([C@H]2[C@@H](C#N)N(S(=O)(=O)c3cccc(F)c3)[C@H]2CO)cc1,-42,95,5
C[C@@H]1CCCCO[C@H](CN(C)S(=O)(=O)c2ccc(F)cc2)[C@H](C)CN([C@@H](C)CO)C(=O)c2cc(NC(=O)Nc3ccc(C(F)(F)F)cc3)ccc2O1,-86*,91,·
COc1cccc(CN2[C@@H]3CNC[C@H]2C3c2ccc(-c3ccc(C)cc3)cc2)c1 (stereo partly drawn),-39,·,-9
C[C@@H]1CCCCO[C@H](CN(C)C(=O)NC2CCCCC2)[C@H](C)CN([C@H](C)CO)C(=O)c2cc(NC(=O)Nc3cccc4ccccc34)ccc2O1,-76,85,-6
C[C@@H]1CCCCO[C@H](CN(C)S(=O)(=O)c2ccccc2)[C@@H](C)CN([C@@H](C)CO)C(=O)c2cc(NC(=O)C3CCCCC3)ccc2O1,-80*,45,-2
C[C@@H]1CCCCO[C@@H](CN(C)C(=O)Nc2ccc(C(F)(F)F)cc2)[C@@H](C)CN([C@H](C)CO)C(=O)c2cc(NC(=O)Nc3ccc(F)cc3)ccc2O1,-71,·,1
C[C@@H]1CN([C@@H](C)CO)S(=O)(=O)c2ccc(-c3ccncc3)cc2O[C@@H]1CN(C)C(=O)c1ccc2c(c1)OCO2,7,43,-6
C[C@H]1CN([C@@H](C)CO)C(=O)c2c(c3ccccc3n2C)-c2ccccc2CO[C@H]1CN(C)S(=O)(=O)c1ccc(C(F)(F)F)cc1,-91*,·,-5
COCC(=O)N1[C@@H](CO)[C@@H](c2ccccc2)[C@@H]1CNC(=O)c1ccccn1,8,12,-3
C[C@H]1CCCCO[C@@H](CN(C)S(=O)(=O)c2ccc(Cl)cc2)[C@@H](C)CN([C@@H](C)CO)C(=O)c2cc(NS(=O)(=O)c3ccccc3)ccc2O1,-83*,·,2
COc1ccc(S(=O)(=O)N(C)C[C@H]2Oc3cc(C4=CCCC4)ccc3S(=O)(=O)N([C@@H](C)CO)C[C@@H]2C)cc1,-59,57,8
CCNC(=O)[C@@H]1[C@@H](CO)[C@@H]2Cn3c(ccc(-c4ccc(F)cc4)c3=O)[C@H]1N2C,6,-42,0
